# Data from PubChem BioAssay (NCATS).
# Records with an inconclusive call do not appear. A call without a number means that no potency is given here. Activity calls are given as the source filed them. Unless noted, calls follow the shape of the dose curve; as a rule, active = well fitted curve in the direction sought with a large enough effect; inconclusive = small, poorly fitted or top-dose-only effect, or another doubt; inactive = no such curve, though single readings can be large; an effect the other way counts as inactive or inconclusive.
# Legend:
# [1] = AP1 Signaling Pathway (AID 357; active = well fitted curve in either direction with a large enough effect, not every such curve was filed as active;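 also: ME-180 reporter cells stimulated with EGF at its EC50 level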); settings: ME-180 AP-1-bla reporter, EGF-induced, beta-lactamase ratio, 5 h; at 38 µM (top of the series)
# Method in brief: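 A ratiometric CCF4 readout (405 nm excitation; 460 and 530 nm emission) quantified AP-1-driven beta-lactamase in ME-180 cells after 5 h with compound and EC50 EGF; AC50 values were derived for activators and inhibitors.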
# [2] = target: Cytochrome P450 1A2 (Homo sapiens) (UniProt P05177); assay: p450-cyp1a2 (AID 410; calls by dose curve)
# Method in brief: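 O-Demethylation of luciferin 6' methyl ether by human CYP1A2 is monitored as luciferase luminescence. Substrate sits at Km (100uM); enzyme is 20nM. Values are scaled to 57 uM furafylline as maximal inhibition.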
# [3] = Stat Signaling Pathway (AID 446; active = well fitted curve in either direction with a large enough effect, not every such curve was filed as active;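 also: ME-180 cervical cancer cells given 40 pM IL-6 alongside compound; SIE-controlled beta-lactamase reporter measured as 460/530 nm FRET emission ratio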); settings: ME-180 (cervical carcinoma) SIE beta-lactamase reporter, IL-6 stimulated, 5 h; at 38 µM (top of the series)
# Method in brief: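 Overnight-plated ME-180 cells bearing a STAT Inducible Element beta-lactamase reporter; 5 h co-exposure to compound and 40 pM IL-6; values normalized to 300 pM IL-6 and 125 nM JAK inhibitor controls.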
# [4] = target: Glucocorticoid receptor (Homo sapiens) (UniProt P04150); assay: GR-GFP Redistribution (AID 450;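 active = compounds whose dose series gives a full or clear partial fitted curve of increased nuclear translocation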; also: potency is read from the fitted curve at half-maximal effect); settings: U2OS GR-GFP nuclear translocation, laser cytometry, 2 h
# [5] = target: Glucocorticoid receptor (Homo sapiens) (UniProt P04150); assay: GR-EFC Redistribution (AID 451; calls by dose curve; also: potency is read from the fitted curve at half-maximal effect); settings: CHO-K1 GR-EFC translocation, beta-gal luminescence, 2 h
# Method in brief: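 CHO-K1 cells stably expressing nuclear-localized β-gal enzyme acceptor and GR fused C-terminally to the enzyme donor fragment; ligand-driven nuclear translocation restores β-gal by complementation. Compounds titrated up to 46 uM final, 2 h at 37 °C; luminescence read.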
# [6] = target: Mitogen-activated protein kinase 10 (Mus musculus) (UniProt Q61831); assay: JNK3 AlphaScreen Assay (AID 530; active = well fitted curve in either direction with a large enough effect, not every such curve was filed as active;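 also: kinase came from lysate of stimulated human HepG2 cells; signal reports phosphorylation of biotinylated GST-cJun 1-79 at Ser73 with 10 µM ATP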)
# Method in brief: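 Phosphorylation of biotinylated GST-cJun(1-79) at Ser73 is measured by AlphaScreen proximity luminescence. Enzyme is JNK3 in HepG2 lysates activated with interleukin-1beta and tumor necrosis factor alpha; ATP is 10 uM final.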
# [7] = target: 3',5'-cyclic-AMP phosphodiesterase 4B (Homo sapiens) (UniProt Q07343); assay: qHTS Assay for Inhibitors of PDE-IV (AID 607; active = well fitted activation curve with a large enough effect in the main read-out, with a control signal flat, not every such curve was filed as active)
# Method in brief: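 Live HEK293 cells with a modified cyclic nucleotide-gated (CNG) channel report intracellular cAMP via membrane-potential dye fluorescence (ex 535/em 590 nm). Endogenous PDE-IV was targeted. Compounds were tested at up to 22.9 uM final; RO 20-1724 100 uM served as control.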
# [8] = target: Guanine nucleotide-binding protein G(i) subunit alpha-1 (Homo sapiens) (UniProt P63096); assay: qHTS Assay for Inhibitors of RGS12 GoLoco Motif Activity (Green Fluorophore) (AID 879);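 also: negative values mean loss of peptide binding seen as reduced polarization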
# Method in brief: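 A drop in FITC polarization marked displacement of the FITC-tagged RGS12 GoLoco peptide (10 nM) from Gαi1 (50 nM). Compounds were incubated 10 min at room temperature in Tris pH 7.5 buffer containing 150 mM NaCl, 0.1 mM GDP and 0.05% NP40; unlabeled peptide titration served as control.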
# [9] = target: Cytochrome P450 3A4 (Homo sapiens) (UniProt P08684); assay: qHTS Assay for Activators of Cytochrome P450 3A4 (AID 885); also: nearly all actives have a fitted effect of over 65% in size
# Method in brief: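 Using 20nM recombinant human CYP3A4 in potassium phosphate (200mM), substrate Luciferin-PPXE at 25uM, luminescent luciferin detection followed a 60-min RT NADPH reaction; data scaled to 57 uM ketoconazole.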
# [10] = target: Cytochrome P450 2D6 (Homo sapiens) (UniProt P10635); assay: qHTS Assay for Inhibitors and Substrates of Cytochrome P450 2D6 (AID 891); also: potency is read from the fitted curve at half-maximal effect; nearly all actives have a fitted effect of over 60% in size
# Method in brief: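 Luminescent read-out of luciferin formed by 5 nM human CYP2D6 demethylating 30 uM Luciferin-ME EGE (Km level) over 60 min at room temperature after NADPH regeneration addition. Data normalized to full inhibition by 1.43 uM quinidine.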
# [11] = target: Pyruvate kinase (Leishmania mexicana) (UniProt Q27686); assay: qHTS Validation Assay for Inhibitors of Leishmania Mexicana Pyruvate Kinase (AID 945)
# Method in brief: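 Pyruvate kinase activity of E451W LmPYK (0.2 nM) was followed as ATP output after 1 h at room temperature with 0.5 mM PEP and 0.1 mM ADP, detected by PKLight luminescence.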
# [12] = target: Pyruvate kinase PKM (Homo sapiens) (UniProt P14618); assay: qHTS Assay for Activators of Human Muscle Pyruvate Kinase (AID 954; active = well fitted curve in the direction sought with a large enough effect, not every such curve was filed as active)
# Method in brief: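 Screening used highly purified human pyruvate kinase M2 under submaximal activity, with PEP at its Km and ADP below Km. After an hour at room temperature, ATP was read by luciferase luminescence.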
# [13] = target: Alpha-galactosidase A (Homo sapiens) (UniProt P06280); assay: Counterscreen for Glucocerebrosidase Inhibitors: qHTS Assay for Human alpha-Galactosidase at pH 4.5 (AID 992)
# Method in brief: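 Each compound is preincubated briefly with 2 nM enzyme before substrate addition (80 uM); plates then sit 20 min at ambient temperature, are quenched with 1M NaOH/1M glycine, and read fluorometrically.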
# [14] = target: alpha-glucosidase (Oryza sativa, rice) (UniProt Q653V4); assay: Counterscreen for Glucocerebrosidase Inhibitors: qHTS Assay for Rice alpha-Glucosidase at pH 5.0 (AID 997)
# Method in brief: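 Endpoint fluorogenic assay at pH 5.0: compounds (0.7 nM to 77 uM) titrated against 4 nM rice enzyme and 400 uM 4-MU-alpha-glucoside for 20 min at room temperature; NaOH/glycine stop, read ex 365/em 440 nm, Hill-fitted AC50.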
# [15] = Validation of Assay for Modulators of Lamin A Splicing (AID 1459; active = well fitted curve in the direction sought with a large enough effect in the signal ratio; the % refers to the signal ratio;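 also: cells exposed to compound for two days before reading; ratio rise marks activators and ratio drop marks inhibitors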)
# Method in brief: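 Splicing correction is reported by an EGFP-containing lamin A minigene in stably transfected S3 HeLa cells, while DsRed2 controls for viability and nonspecific signal. Cells are exposed to compounds for 48 hrs before the GFP over RFP ratio is taken.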
# [16] = qHTS Assay for Lipid Storage Modulators (AID 1519; calls by dose curve); settings: Drosophila S3 cells, BODIPY lipid droplet/cell ratio, laser cytometry, cells loaded with oleic acid
# Method in brief: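 Cells seeded at 5,000 per well were treated with compounds over a concentration series and loaded with oleic acid (400 uM, as added). Lipid droplet fluorescence (488 nm excitation, 500-530 nm channel) was read by laser-scanning cytometry and normalized to 20 uM Triacsin C.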
# [17] = target: DNA repair nuclease/redox regulator APEX1 (Homo sapiens) (UniProt P27695); assay: qHTS Validation Assay for Inhibitors of the Human Apurinic/apyrimidinic Endonuclease 1 (APE1) (AID 1705;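 also: TAMRA fluorescence gain over two minutes as APE1 cuts a quenched THF abasic duplex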)
# Method in brief: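 Endonuclease activity of human APE1 is followed as dequenching when the enzyme incises a tetrahydrofuran abasic site in a short duplex labelled 5'-TAMRA/3'-BHQ-2 (50 nM final), after 15 min enzyme–compound preincubation at room temperature.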
# [18] = Counterscreen for APE1 Inhibitors: Fluorescent Dye Displacement Validation Assay (AID 1707)
# Method in brief: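 Loss of Thiazole Orange fluorescence marks promiscuous DNA binders. The dye (250 nM) is mixed with 50 nM abasic-site dsDNA in pH7.5 Tris buffer containing MgCl2, then compounds are added and emission is read once.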
# [19] = target: Endonuclease 4 (Escherichia coli (strain K12)) (UniProt P0A6C1); assay: Counterscreen for APE1 Inhibitors: qHTS Validation Assay for Inhibitors of Endonuclease IV (AID 1708)
# Method in brief: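 Enzyme (2 nM) + compound, 15 min RT; add 50 nM TAMRA/BHQ-2 THF-site dsDNA; kinetic read ex525/em598, 3 reads/60 s; activity = read 3 − read 1. Buffer Tris pH 7.5, 50 mM NaCl, 2 mM MgCl2, DTT, Tween-20.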
# [20] = qHTS for differential inhibitors of proliferation of Plasmodium falciparum line 7G8 (AID 1815);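 also: potency is read from the fitted curve at half-maximal effect; parasite growth measured after three days of incubation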
# [21] = qHTS for differential inhibitors of proliferation of Plasmodium falciparum line D10 (AID 1877);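 also: parasites grown with compound for 72 h before DNA staining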
# [22] = qHTS for differential inhibitors of proliferation of Plasmodium falciparum line W2 (AID 1883); settings: Potency: Plasmodium falciparum W2 proliferation inhibition;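 also: potency is read from the fitted curve at half-maximal effect; parasites grown with compound for 72 h before lysis and staining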
# [23] = target: Ferritin light chain (Equus caballus) (UniProt P02791); assay: qHTS Validation Assay for Identification of Novel General Anesthetics (AID 2323)
# Method in brief: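 Apoferritin from horse spleen (10 uM) was mixed with 1-aminoanthracene at 50% saturation in PBS, then compounds were added. After 10 min at room temperature, fluorescence was read (ex 380 nm, em 535 nm) and normalized to free-probe and complex controls.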
# [24] = target: ATP-dependent DNA helicase Q1 (Homo sapiens) (UniProt P46063); assay: qHTS Validation Assay for Inhibitors of RecQ-Like Dna Helicase 1 (RECQ1) (AID 2353)
# Method in brief: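 RECQ1T1 50 nM; forked duplex (20 bp + 30-nt ss tails) 200 nM, ATP 2 mM final; pH 8.0, 2 mM MgCl2, 2.5 ug/ml poly(dI-dC); 15 min compound preincubation; discontinuous kinetic read over 2 h at RT.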
# [25] = Cytometric Cell-Based qHTS for Inhibitors of the mTORC1 Signaling Pathway in MEF (Tsc2-/-, p53-/-) Cells (AID 2660);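 also: Tsc2 and p53 null MEFs carrying empty vector with compound for 24 h; percent of cells above a phospho-rpS6 to PI ratio cutoff in each well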
# Method in brief: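 Percent of cells positive for normalized phospho-S6 staining is reported, with the cutoff set from rapamycin (7.5 nM) versus DMSO wells. Tsc2-/-, p53-/- MEFs received compound for 24 hrs.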
# [26] = High Content Imaging Cell-Based qHTS for Inhibitors of the mTORC1 Signaling Pathway in MEF (Tsc2-/-, p53-/-) Cells (AID 2666); settings: at 38.3 µM (top of the series);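 also: percent of cells scored positive for phospho-rpS6 Ser235/236 immunostaining by imaging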
# Method in brief: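 Inhibition of rpS6 phosphorylation is measured by immunofluorescence imaging in empty-vector Tsc2-/-, p53-/- mouse embryonic fibroblasts after 24 hrs compound exposure at 37 degree Celsius. Results are reported as % positive cells per well.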
# [27] = High Content Imaging Cell-Based qHTS for Inhibitors of the mTORC1 Signaling Pathway in MEF Cells (AID 2667);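 also: Tsc2-/- p53-/- MEFs stably re-expressing wild-type Tsc2 exposed 24 h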
# Method in brief: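 Fixed-cell imaging of phospho-S6 (Ser235/236, Alexa-488) after 24 hrs of compound treatment at 37 degree Celsius. Signal was normalized to Hoechst, and thresholds from the highest and lowest wells split cells into % active versus % non-active.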
# [28] = Cytometry Cell-Based qHTS for Inhibitors of the mTORC1 Signaling Pathway in MEF cells (AID 2668);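 also: Tsc2-/- p53-/- mouse embryonic fibroblasts stably re-expressing wild-type Tsc2; percent cells positive for phospho-rpS6 Ser235/236 relative to propidium iodide stain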
# Method in brief: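 Pathway inhibition in WT Tsc2-rescued Tsc2-/-, p53-/- MEFs is measured as the Alexa-488 phospho-rpS6 to propidium iodide intensity ratio after 24 hrs of compound at 37 degree Celsius. PI-stained cell number gives viability.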
# Chain of Glucocorticoid receptor (Homo sapiens) (P04150 whole entry, looked up, the tested form may be a part): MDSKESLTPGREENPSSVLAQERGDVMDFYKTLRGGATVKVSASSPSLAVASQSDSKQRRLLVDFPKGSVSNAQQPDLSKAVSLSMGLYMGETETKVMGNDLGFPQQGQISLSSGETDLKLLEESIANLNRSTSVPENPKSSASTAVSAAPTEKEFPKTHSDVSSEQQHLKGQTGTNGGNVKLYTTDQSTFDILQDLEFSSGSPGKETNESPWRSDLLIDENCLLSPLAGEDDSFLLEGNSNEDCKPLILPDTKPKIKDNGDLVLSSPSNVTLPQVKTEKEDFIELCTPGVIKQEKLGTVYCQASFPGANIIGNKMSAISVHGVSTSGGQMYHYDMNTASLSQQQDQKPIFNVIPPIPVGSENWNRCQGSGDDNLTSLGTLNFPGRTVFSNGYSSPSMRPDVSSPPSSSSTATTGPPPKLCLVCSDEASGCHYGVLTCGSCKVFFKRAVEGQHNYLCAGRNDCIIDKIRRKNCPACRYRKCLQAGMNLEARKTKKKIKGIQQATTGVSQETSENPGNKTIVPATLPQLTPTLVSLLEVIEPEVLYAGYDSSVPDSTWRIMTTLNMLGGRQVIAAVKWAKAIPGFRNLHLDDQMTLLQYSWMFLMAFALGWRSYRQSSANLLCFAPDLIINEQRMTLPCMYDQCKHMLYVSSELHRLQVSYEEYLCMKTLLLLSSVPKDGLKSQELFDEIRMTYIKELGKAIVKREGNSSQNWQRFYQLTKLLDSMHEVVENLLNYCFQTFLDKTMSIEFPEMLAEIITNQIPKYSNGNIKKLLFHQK
# Chain of Pyruvate kinase (Leishmania mexicana) (Q27686 2-499 E452W): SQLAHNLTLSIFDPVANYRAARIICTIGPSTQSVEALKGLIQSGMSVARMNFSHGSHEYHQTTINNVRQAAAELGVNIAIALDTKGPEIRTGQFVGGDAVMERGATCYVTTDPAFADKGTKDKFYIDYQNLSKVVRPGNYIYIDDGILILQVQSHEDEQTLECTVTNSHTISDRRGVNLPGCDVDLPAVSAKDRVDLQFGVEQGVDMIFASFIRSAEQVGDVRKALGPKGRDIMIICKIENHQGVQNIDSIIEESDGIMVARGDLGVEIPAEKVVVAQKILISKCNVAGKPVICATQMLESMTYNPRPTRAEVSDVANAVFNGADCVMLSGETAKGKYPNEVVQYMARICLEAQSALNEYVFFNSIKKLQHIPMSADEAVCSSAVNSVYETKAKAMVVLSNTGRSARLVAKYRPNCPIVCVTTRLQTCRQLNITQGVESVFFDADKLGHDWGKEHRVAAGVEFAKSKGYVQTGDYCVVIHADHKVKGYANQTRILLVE
# Chain of Cytochrome P450 1A2 (Homo sapiens) (P05177 whole entry, looked up): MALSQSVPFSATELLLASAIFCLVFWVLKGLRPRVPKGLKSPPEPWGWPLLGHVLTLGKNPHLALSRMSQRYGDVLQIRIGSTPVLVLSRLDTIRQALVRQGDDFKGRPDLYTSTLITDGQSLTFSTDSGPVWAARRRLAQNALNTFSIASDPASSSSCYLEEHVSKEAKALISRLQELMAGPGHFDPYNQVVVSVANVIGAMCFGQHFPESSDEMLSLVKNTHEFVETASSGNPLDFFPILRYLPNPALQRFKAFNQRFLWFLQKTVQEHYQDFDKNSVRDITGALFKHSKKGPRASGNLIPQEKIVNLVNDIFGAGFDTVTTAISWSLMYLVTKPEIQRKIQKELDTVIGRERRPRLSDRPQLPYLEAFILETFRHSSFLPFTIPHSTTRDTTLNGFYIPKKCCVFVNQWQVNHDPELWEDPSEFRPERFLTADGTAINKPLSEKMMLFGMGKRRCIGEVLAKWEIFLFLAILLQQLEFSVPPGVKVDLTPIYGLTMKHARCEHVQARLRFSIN
# Chain of Cytochrome P450 3A4 (Homo sapiens) (P08684 whole entry, looked up): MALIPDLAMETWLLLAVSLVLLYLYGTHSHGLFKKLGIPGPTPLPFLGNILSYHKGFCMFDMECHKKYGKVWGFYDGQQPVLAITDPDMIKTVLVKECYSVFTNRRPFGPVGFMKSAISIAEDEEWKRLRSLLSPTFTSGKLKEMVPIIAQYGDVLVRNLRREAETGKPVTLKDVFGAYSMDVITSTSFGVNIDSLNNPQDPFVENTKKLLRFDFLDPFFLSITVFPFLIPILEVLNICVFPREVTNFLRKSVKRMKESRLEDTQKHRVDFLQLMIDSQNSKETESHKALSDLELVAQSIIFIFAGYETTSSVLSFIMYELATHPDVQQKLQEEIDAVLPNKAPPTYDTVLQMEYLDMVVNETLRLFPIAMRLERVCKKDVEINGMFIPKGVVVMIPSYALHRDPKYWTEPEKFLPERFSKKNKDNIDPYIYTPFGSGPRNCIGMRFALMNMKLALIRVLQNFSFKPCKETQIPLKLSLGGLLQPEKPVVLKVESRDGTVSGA
# Chain of ATP-dependent DNA helicase Q1 (Homo sapiens) (P46063 whole entry, looked up): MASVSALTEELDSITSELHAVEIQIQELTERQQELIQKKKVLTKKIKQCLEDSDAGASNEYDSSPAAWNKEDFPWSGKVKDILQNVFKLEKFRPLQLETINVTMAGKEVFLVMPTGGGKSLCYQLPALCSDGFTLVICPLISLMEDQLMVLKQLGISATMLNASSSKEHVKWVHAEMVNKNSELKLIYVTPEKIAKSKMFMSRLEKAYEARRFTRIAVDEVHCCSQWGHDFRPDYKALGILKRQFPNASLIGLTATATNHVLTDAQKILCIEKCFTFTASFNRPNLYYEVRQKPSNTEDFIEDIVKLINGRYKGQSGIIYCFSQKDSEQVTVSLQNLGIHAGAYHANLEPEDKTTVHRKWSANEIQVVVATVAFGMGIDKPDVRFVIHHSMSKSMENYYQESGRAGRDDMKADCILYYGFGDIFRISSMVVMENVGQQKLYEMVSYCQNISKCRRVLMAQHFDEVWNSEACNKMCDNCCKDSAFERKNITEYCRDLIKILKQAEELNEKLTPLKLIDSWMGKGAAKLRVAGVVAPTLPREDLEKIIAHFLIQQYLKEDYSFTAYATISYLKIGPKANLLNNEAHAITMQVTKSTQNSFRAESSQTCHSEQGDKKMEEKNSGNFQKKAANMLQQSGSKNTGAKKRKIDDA
# Chain of Ferritin light chain (Equus caballus) (P02791 2-175 limits assumed): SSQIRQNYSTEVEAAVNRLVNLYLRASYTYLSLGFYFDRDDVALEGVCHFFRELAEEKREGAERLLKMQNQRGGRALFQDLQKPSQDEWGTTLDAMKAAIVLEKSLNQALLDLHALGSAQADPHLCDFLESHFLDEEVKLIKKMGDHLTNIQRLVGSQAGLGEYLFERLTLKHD
# Chain of 3',5'-cyclic-AMP phosphodiesterase 4B (Homo sapiens) (Q07343 whole entry, looked up): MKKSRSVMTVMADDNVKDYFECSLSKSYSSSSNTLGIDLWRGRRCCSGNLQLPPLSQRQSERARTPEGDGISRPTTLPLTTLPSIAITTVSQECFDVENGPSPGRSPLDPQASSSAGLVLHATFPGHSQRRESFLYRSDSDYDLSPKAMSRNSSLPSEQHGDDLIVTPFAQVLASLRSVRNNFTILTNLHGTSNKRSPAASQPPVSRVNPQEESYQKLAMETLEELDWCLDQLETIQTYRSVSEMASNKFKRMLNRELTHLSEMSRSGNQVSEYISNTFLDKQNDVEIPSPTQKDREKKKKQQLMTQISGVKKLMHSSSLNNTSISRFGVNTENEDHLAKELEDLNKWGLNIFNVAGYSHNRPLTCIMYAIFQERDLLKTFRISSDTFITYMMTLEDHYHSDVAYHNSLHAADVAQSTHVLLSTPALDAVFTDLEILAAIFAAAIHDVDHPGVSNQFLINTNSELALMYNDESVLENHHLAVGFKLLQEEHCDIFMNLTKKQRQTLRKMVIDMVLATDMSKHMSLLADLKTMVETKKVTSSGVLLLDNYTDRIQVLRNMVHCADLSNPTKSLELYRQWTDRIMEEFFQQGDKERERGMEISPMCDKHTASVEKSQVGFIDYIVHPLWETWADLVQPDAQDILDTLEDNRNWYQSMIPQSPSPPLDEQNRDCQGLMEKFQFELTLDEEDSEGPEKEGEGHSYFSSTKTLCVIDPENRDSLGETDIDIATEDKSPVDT
# Chain of Guanine nucleotide-binding protein G(i) subunit alpha-1 (Homo sapiens) (P63096 whole entry, looked up): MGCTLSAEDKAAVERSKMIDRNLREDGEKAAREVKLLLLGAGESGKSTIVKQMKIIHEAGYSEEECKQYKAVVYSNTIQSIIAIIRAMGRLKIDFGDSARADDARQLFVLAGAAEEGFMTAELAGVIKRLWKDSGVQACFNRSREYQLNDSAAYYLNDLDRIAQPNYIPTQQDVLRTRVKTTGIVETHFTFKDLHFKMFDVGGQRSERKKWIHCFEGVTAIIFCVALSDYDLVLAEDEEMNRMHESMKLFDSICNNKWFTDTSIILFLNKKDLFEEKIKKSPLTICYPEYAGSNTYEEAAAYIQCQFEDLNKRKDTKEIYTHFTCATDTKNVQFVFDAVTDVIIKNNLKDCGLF
# Chain of Alpha-galactosidase A (Homo sapiens) (P06280 whole entry, looked up): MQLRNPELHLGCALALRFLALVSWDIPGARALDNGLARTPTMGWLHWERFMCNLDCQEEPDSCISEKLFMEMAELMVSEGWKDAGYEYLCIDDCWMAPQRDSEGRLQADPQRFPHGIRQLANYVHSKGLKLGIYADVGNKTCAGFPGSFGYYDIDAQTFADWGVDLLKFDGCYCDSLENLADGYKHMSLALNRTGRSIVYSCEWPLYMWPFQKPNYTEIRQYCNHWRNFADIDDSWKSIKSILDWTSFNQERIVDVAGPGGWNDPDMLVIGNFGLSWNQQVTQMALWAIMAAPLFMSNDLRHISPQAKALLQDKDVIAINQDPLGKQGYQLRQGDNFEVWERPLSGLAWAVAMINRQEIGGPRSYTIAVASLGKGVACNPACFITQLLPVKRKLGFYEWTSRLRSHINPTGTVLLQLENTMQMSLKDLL
# Chain of DNA repair nuclease/redox regulator APEX1 (Homo sapiens) (P27695 whole entry, looked up): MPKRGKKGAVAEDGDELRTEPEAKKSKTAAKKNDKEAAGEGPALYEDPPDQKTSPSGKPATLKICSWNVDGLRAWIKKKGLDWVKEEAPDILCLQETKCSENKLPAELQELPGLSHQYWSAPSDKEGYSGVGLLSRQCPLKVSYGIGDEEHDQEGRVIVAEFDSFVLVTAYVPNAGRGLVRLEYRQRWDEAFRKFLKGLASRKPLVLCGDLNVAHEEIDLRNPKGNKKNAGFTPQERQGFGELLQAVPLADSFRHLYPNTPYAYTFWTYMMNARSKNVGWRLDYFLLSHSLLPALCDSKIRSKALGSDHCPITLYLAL
smiles,measurement,setting,value
C1CCC(N=C(NC23CC4CC(CC(C4)C2)C3)N2CCOCC2)CC1,"activity change, negative = inhibition",[1],8.68% (inactive)
same,Potency,[2],inactive
same,"activity, negative = inhibition",[3],17.1% (inactive)
same,Potency,[4],> 46 µM (inactive)
same,Potency,[5],> 46 µM (inactive)
same,Potency,[6],inactive
same,Potency,[7],inactive
same,outcome,[8],inactive
same,Potency,[9],inactive
same,Potency,[10],631 nM (active)
same,Potency,[11],inactive
same,outcome,[12],inactive
same,outcome,[13],inactive
same,outcome,[14],inactive
same,outcome,[15],inactive
same,"activity change, negative = inhibition",[16]; at 57.5 µM (top of the series),1.57% (inactive)
same,max response,[16]; measured here: cell count channel max response,-18.7%
same,max response,[16]; measured here: lipid channel max response,-17.8%
same,Potency,[17],inactive
same,Potency,[18],inactive
same,Potency,[19],inactive
same,Potency,[20],7.94 µM (active)
same,Potency,[21],inactive
same,Potency,[22],7.08 µM (active)
same,outcome,[23],inactive
same,Potency,[24],inactive
same,outcome,[25],inactive
same,outcome,[26],inactive
same,Potency,[27],inactive
same,Potency,[28],inactive
